According to PubChem BioAssay (EPA / NIEHS):
Values joined by “and” are separate entries in the source; they are usually repeats but may differ in a detail not shown here. Equal values may be shown once. The source holds several records for some structures; these can differ, active in one and inactive in another. Active and inactive are the calls of the source. How the source made its calls: active means hit-call score of the fitted dose curve at least 0.9, where 1 is the maximum; inactive means score below 0.9.

Assay: BSK_3C_VCAM1: BioMAP Diversity Plus: 3C Assay for Vascular cell adhesion molecule 1 (VCAM1) Biomarker Activity (AID 2282999)
Settings: BioMAP 3C HUVEC, VCAM1 ELISA, cytokine-stimulated; actives raise or lower the signal
Procedure: BSK_3C is a cell-based, multiplexed-readout assay that uses umbilical vein endothelium, a human vascular primary cell, with measurements taken at 24 hours after chemical dosing in a 96-well plate.BSK_3C_VCAM1 is an assay component measured in the BSK_3C assay. It measures VCAM-1 antibody related to regulation of gene expression using ELISA technology.Data from the assay component BSK_3C_VCAM1 was analyzed into 1 assay endpoint. This assay endpoint, BSK_3C_VCAM1, was analyzed with bidirectional fitting relative to DMSO as the negative control and baseline of activity. Using a type of binding reporter, gain or loss-of-signal activity can be used to understand changes in the signaling as they relate to the gene VCAM1. Furthermore, this assay endpoint can be referred to as a primary readout, because this assay has produced multiple assay endpoints where this one serves a signaling function. To generalize the intended target to other relatable targets, this assay endpoint is annotated to the cell adhesion molecules intended target family, where the subfamily is Immunoglobulin CAM.
The levels of cell surface (or secreted, indicated by the prefix "s") biomarker endpoints were measured by ELISA. Overt cytotoxicity to cells in confluent adherent cultures (all systems other than the BT system) was assessed by measuring total protein levels using sulforhodamine B (SRB) staining in parallel cultures at the time of biomarker measurements, indicated as SRB endpoints. For proliferation assays for adherent cell types, individual cell types are cultured at sub-confluence and relative cell numbers quantified by SRB staining at time points optimized for each system (48 h: 3C and CASM3C systems; 72 h: BT and HDF3CGF systems; 96 h: SAg system). SRB was performed by staining cells with 0.1% SRB after fixation with 10% TCA and reading wells at 560 nm.Viability and proliferation of PBMC (T cells) was quantified by Alamar Blue reduction for the SAg and BT systems. For PBMC viability (referred to as PBMC Cytotoxicity within the assay endpoint names), cells were plated (75,000/well in a 96-well plate) and then chemical samples added for 1 h before addition of activators, SEB and TSST-1 (20 ng/mL final concentration each). Cells were incubated for 90 h. Then, Alamar Blue (20 uL/well) (Invitrogen, Cat DAL1100) was added for 6 h, and the plates were read with a fluorescence microplate reader at 546/580 nm (excitation/emission). For PBMC proliferation, cells were plated and activated as above but incubated for only 16 h prior to addition of Alamar Blue. Plates were read after 6 h.

Row | SMILES | outcome | AC50
1 | CCOc1cc(Oc2ccc(C(F)(F)F)cc2Cl)ccc1[N+](=O)[O-] | inactive | 
2 | C=CCC1=C(C)C(OC(=O)C2C(C=C(C)C)C2(C)C)CC1=O (stereo not given) | inactive | 33.2 µM (active) and 31 µM (active) and 29.8 µM (active)
3 | CNC(=O)ON=CC(C)(C)SC | inactive | 
4 | CCCCNC(=O)OCC#CI |  | 16.2 µM (active) and 20.8 µM (active)
5 | O=C(O)c1nc(Cl)ccc1Cl | inactive | 
6 | COP(=S)(OC)Oc1nc(Cl)c(Cl)cc1Cl | inactive | 
7 | CC(C)Oc1cc(-n2nc(C(C)(C)C)oc2=O)c(Cl)cc1Cl |  | 25.4 µM (active)
8 | O=C(O)COc1nc(Cl)c(Cl)cc1Cl | inactive | 
9 | N#CC(CCc1ccc(Cl)cc1)(Cn1cncn1)c1ccccc1 (stereo not given) | inactive | 
10 | C=CC1(C)OC(=O)N(c2cc(Cl)cc(Cl)c2)C1=O (stereo not given) | inactive | 
11 | CC(C)(C)c1ccc(CSc2cnn(C(C)(C)C)c(=O)c2Cl)cc1 | inactive | 
12 | CCCCC(CC)COC(=O)c1ccccc1C(=O)OCC(CC)CCCC (stereo not given) | inactive | 
13 | Cc1ccc(-c2c(Cl)nc(C#N)n2S(=O)(=O)N(C)C)cc1 |  | 34.3 µM (active)
14 | CCOC(=O)CC(SP(=S)(OC)OC)C(=O)OCC (stereo not given) | inactive | 
15 | CCNc1nc(Cl)nc(NC(C)C)n1 | inactive | 
16 | CCCC1COC(Cn2cncn2)(c2ccc(Cl)cc2Cl)O1 (stereo not given) | inactive | 
17 | CCON=C(CC)C1=C(O)CC(c2c(C)cc(C)cc2C)CC1=O (stereo not given) | inactive | 
18 | CC(Oc1ccc(Cl)cc1Cl)C(=O)O (stereo not given) | inactive | 
19 | CC1COC(Cn2cncn2)(c2ccc(Oc3ccc(Cl)cc3)cc2Cl)O1 (stereo not given) |  | 29.8 µM (active)

Row | SMILES | outcome | AC50
20 | CO/C=C(/C(=O)OC)c1ccccc1Oc1cc(Oc2ccccc2C#N)ncn1 | inactive | 21.1 µM (active)
21 | COC(=O)C=C(C)OP(=O)(OC)OC | inactive | 
22 | COc1cnc(OC)n2nc(NS(=O)(=O)c3c(OCC(F)F)cccc3C(F)(F)F)nc12 | inactive | 
23 | COP(N)(=O)SC (stereo not given) | inactive | 
24 | N#Cc1cc(Br)c(O)c(Br)c1 | inactive | 
25 | C#CCOS(=O)OC1CCCCC1Oc1ccc(C(C)(C)C)cc1 (stereo not given) |  | 12.8 µM (active)
26 | COc1nc(C)nc(NC(=O)NS(=O)(=O)c2ccccc2CCC(F)(F)F)n1 | inactive | 
27 | OC(c1ccc(Cl)cc1)(c1cncnc1)c1ccccc1Cl (stereo not given) | inactive | 
28 | Cc1cc(Cl)ccc1OCC(=O)O | inactive | 
29 | Oc1ccccc1-c1ccccc1 | inactive | 
30 | CCCCOC(=O)c1ccccc1C(=O)OCCCC | inactive | 
31 | CCc1nn(C)c(C(=O)NCc2ccc(C(C)(C)C)cc2)c1Cl |  | 31.8 µM (active)
32 | Cc1c(F)c(F)c(COC(=O)C2C(/C=C(\Cl)C(F)(F)F)C2(C)C)c(F)c1F (stereo not given) | inactive | 
33 | CC(C)C1(C)N=C(c2nc3ccccc3cc2C(=O)O)NC1=O (stereo not given) | inactive | 
34 | N#Cc1nn(-c2c(Cl)cc(C(F)(F)F)cc2Cl)c(N)c1S(=O)C(F)(F)F (stereo not given) | inactive | 
35 | C=CCC1=C(C)[C@@H](OC(=O)[C@@H]2[C@@H](C=C(C)C)C2(C)C)CC1=O |  | 30.3 µM (active)
36 | CCCN(CCC)c1c([N+](=O)[O-])cc(S(N)(=O)=O)cc1[N+](=O)[O-] |  | 38.1 µM (active) [middle of 4 runs]
37 | CON(C)C(=O)Nc1ccc(Cl)c(Cl)c1 | inactive | 
38 | O=C(Nc1ccccc1)Nc1ccnc(Cl)c1 | inactive | 
